Experimental data: ChEMBL document CHEMBL3988442, “University of Dundee, Small-Polar-MMV Screening Library” (2021)

What follows are compounds tested against T1, Aspartate--tRNA(Asp/Asn) ligase (Mycobacterium tuberculosis (strain ATCC 25618 / H37Rv)) (UniProt P9WFW3) (assay: Assay for Asp RNA synthetase-1 from Mycobacterium tuberculosis). Conditions: 30 µM.
T1 sequence (whole entry): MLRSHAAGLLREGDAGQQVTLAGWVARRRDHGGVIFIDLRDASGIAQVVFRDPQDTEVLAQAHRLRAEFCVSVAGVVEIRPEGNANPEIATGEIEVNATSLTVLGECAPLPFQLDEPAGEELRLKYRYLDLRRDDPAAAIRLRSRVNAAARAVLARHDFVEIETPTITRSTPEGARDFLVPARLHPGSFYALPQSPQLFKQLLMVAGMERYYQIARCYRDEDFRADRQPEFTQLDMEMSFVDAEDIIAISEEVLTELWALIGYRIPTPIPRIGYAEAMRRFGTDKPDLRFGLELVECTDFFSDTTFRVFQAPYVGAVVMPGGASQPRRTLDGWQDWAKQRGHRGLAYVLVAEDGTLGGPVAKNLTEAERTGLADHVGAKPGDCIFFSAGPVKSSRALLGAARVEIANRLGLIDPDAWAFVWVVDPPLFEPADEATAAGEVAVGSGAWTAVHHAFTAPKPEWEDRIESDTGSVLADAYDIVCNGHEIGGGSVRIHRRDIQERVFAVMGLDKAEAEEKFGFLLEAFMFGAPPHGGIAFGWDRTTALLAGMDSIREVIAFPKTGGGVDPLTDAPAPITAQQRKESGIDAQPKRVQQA
Assay type: functional
Set-up: scale not given: in the data most compounds retested in dose-response had high values

Compound	Percent Effect [%]
CC(NC(=O)Nc1cc(F)ccc1N1CCCCC1)c1nncn1C (stereo not given)	-3.23
O=C(c1ccc[nH]1)N1CCC(c2nccn2Cc2ccncc2)CC1	5.61
Cc1oc(-c2nc(C#N)c(N(C)C)o2)cc1S(=O)(=O)N1CCCC1	0.145
COCC(=O)N1CC[C@@H](O)[C@@H]1Cc1ccccc1	4.62
Cn1cccc1-c1cc(C(=O)N2CC(c3cccnc3)C2)[nH]n1	-0.915
CC(C)CN1CCN(Cc2nc3ccccc3[nH]2)[C@H]2CS(=O)(=O)C[C@H]21	4.05
CC1(C)CN(C(=O)NCCc2ccn(-c3ccccc3)n2)CCO1	2.57
O=C([C@H]1C[C@H]2OCC[C@H]2N(CCc2ccccc2)C1)N1CCCCO1	0.871
N#Cc1ccc(CN2CCC(c3ccnn3CCO)CC2)cc1	1.21
Cc1ccc(CN2CCC3(C2)C(=O)N(CC(C)C)c2ccccc23)s1 (stereo not given)	-0.155
CCN(C(=O)c1ccc(-n2ncc(C#N)c2N)cc1)C1CCCC1	6.53
CC(=O)N1CCCC1c1ccc(C(=O)N2CCOCC2)s1 (stereo not given)	2.33
O=C(NCCCNC(=O)c1cccc(O)c1)NCc1ccccc1F	-5.63
Cc1cccc(CNC(CN2CCN(C)CC2)c2ccccc2)c1 (stereo not given)	3.03
CCN(CC)S(=O)(=O)N1CCCC(c2ccc(C(=O)O)cc2)C1 (stereo not given)	-0.279
c1cnn(CC2CN(CC3CCCC3)CCO2)c1 (stereo not given)	-6.1
CN(C)Cc1ccnc(C2CCCN2Cc2cc[nH]n2)n1 (stereo not given)	-4.42
CCOC1CCCN(C(=O)NCCc2ccn(-c3ccccc3)n2)C1 (stereo not given)	0.577
CCn1cnnc1C1CCN(C(=O)c2cnc3ccccc3n2)CC1	-1.17
COc1cccc(OCCNC(=O)CN2CCN(C)CC2C)c1 (stereo not given)	-3.03

Compound	Percent Effect [%]
Cc1cc(C2CCCN(C(=O)CN3CCN(C)CC3)C2)n[nH]1 (stereo not given)	-0.728
COCCN1CCC2(CCCN(C(=O)c3cnoc3C)C2)C1=O (stereo not given)	0.137
CC(NCc1ccccc1Br)c1ccc2[nH]c(=O)[nH]c2c1 (stereo not given)	5.02
CCN(Cc1nc2c(cnn2C)c(=O)[nH]1)c1cccc(Cl)c1	0.461
CC(C)(NCC(=O)NCCC#N)c1ccc2c(c1)OCCO2	11.1
COc1ccccc1CC1CCCN(CC(N)=O)C1 (stereo not given)	-3.29
Cc1cnc(Nc2nccnc2C2CCN(C)CC2)s1	-3.37
COc1cc2nc(C)n(CC(=O)NCCCN(C)C)c(=O)c2cc1OC	-0.232
O=C(O)c1nnn(-c2ccc(F)c(F)c2)c1-c1ccncc1	2.4
Cc1ncsc1CN1CC[C@H]2OCC[C@@]2(C(=O)NC(C)C)C1	2.43
CC(=O)N1CCCn2nc(CNS(=O)(=O)N3CCCCCC3)cc2C1	-7.71
O=C(Nc1cc(F)ccc1OCC1CCCO1)c1ccccn1 (stereo not given)	2.54
Cn1cc(CN2CCCN(C(=O)c3cc(Cl)cn3C)CC2)cn1	-4.75
CC(C)c1cc(NC(=O)c2ccc(NC3CC3)nc2)[nH]n1	-1.67
Cn1cc(S(=O)(=O)N2CCCC2CC(=O)c2cccs2)cn1 (stereo not given)	1.01
CCc1[nH]ncc1C(=O)N1CCCC(n2nc(C)nc2C)C1 (stereo not given)	-1.03
O=C(c1ccccc1-c1ccccc1)N1CCOC2(CNCCOC2)C1 (stereo not given)	1.51
CN(Cc1cn2c(n1)CN(C1CCOC1)CC2)Cc1ccco1 (stereo not given)	4.4
CCN1CCC(CNC(=O)C2(c3cccc(C)c3)CC2)C1 (stereo not given)	2.87
O=C(Cn1nc2c(cc1=O)CCCC2)N[C@@H](C(=O)O)c1ccccc1	-1.42
